# Where “and” joins values, the source holds several entries; their conditions need not be identical. Equal values may be shown once. For some of these results: Entries with a potency or affinity are not part of this list. Some compounds were tested as several samples or in several runs, with calls that do not always agree. Calls of active or inactive are those of the source. Unless noted, no rule for the calls is given here.
# Assays:
# [1] = antimalarial activity against Dd2 strain (AID 2302;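 active = growth inhibition above 50% at the single 2 µM test dose, taken to imply half-maximal potency below 2 µM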;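 also: 0% = DMSO untreated growth and 100% = chloroquine plus artemisinin killed control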); conditions: P. falciparum Dd2 in RBCs, LDH growth readout, 72 h; at 2 µM; stronger effect = higher value
# [2] = human hepatoma cell viability loss – ATP luminescence, cytotoxicity control for P. falciparum antimalarial project, primary screen (AID 2303;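 active = inhibition above 50%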;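 also: 0% = DMSO wells and 100% = digitonin-killed cells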); conditions: HepG2 viability, 24-48 h, at 10 µM, stronger effect = higher value
# [3] = biological target: L-lactate dehydrogenase (Plasmodium falciparum (isolate CDC / Honduras)) (UniProt Q27743); assay: PfLDH activity inhibition – cell lysate, 3D7 strain, counter-screen for P. falciparum growth inhibition project (AID 2304);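 also: 0% = vehicle and 100% = reference inhibitor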; conditions: P. falciparum 3D7 crude extract, LDH APAD/NBT absorbance; at 2 µM; stronger effect = higher value
# Sequence of L-lactate dehydrogenase (Plasmodium falciparum (isolate CDC / Honduras)) (Q27743 whole entry, looked up): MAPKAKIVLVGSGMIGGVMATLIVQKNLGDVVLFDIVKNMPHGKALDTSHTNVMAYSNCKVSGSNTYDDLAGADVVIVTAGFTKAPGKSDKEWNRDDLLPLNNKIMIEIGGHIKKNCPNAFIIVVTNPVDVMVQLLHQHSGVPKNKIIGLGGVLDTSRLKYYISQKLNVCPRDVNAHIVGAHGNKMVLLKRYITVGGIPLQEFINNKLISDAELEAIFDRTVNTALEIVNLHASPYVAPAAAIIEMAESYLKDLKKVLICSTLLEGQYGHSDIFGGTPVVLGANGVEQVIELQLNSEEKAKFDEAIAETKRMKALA
# [4] = inhibition of 3D7 malaria parasite growth – strain 3D7 (AID 2306);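 also: 0% = DMSO wells and 100% = chloroquine plus artemisinin control wells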; conditions: P. falciparum 3D7 erythrocytic growth, LDH absorbance, 72 h; at 2 µM; stronger effect = higher value
# [5] = biological target: Calcium-dependent protein kinase 1 (Plasmodium falciparum (isolate 3D7)) (UniProt P62344); assay: PfCDPK1 kinase inhibitors, biochemical, TCAMS library (AID 1159585; cut-off not given, nearly all actives have IC50 up to about 0.98 µM;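 also: inhibitors leave more ATP so luminescence rises with inhibition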); conditions: recombinant PfCDPK1, Kinase-Glo ATP depletion luminescence
# Sequence of Calcium-dependent protein kinase 1 (Plasmodium falciparum (isolate 3D7)) (P62344 whole entry, looked up): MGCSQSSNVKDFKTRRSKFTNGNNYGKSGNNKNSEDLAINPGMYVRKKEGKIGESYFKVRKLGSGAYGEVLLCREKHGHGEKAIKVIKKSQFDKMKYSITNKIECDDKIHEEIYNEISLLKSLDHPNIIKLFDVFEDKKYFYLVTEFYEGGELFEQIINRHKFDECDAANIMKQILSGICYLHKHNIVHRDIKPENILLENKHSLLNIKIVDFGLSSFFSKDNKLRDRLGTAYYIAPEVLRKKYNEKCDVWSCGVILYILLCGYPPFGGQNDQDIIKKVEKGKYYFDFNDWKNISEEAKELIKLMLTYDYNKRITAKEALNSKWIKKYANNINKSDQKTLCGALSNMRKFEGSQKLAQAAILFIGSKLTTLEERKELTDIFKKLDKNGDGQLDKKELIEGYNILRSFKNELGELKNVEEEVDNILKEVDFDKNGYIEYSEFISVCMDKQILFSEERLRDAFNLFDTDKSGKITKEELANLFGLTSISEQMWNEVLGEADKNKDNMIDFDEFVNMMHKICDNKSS
# [6] = biological target: Plasmodium falciparum protein kinase 6 (PK6, PF3D7_1337100) (UniProt Q8IDW1); assay: PfPK6 kinase inhibitors, biochemical, TCAMS library (AID 1159586); conditions: recombinant PfPK6, Kinase-Glo ATP depletion luminescence
# Sequence of Plasmodium falciparum protein kinase 6 (PK6, PF3D7_1337100) (Q8IDW1 1-305): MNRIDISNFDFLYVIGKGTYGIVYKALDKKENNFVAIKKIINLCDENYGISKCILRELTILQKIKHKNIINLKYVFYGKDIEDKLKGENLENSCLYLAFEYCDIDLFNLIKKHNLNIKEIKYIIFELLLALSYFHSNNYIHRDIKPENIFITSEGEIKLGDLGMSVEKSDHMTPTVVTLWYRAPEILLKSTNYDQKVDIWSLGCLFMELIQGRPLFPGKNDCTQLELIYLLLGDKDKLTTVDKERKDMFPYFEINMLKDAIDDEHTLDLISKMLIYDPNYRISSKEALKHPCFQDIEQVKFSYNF
# [7] = biological target: Protein kinase 7 (PK7), Plasmodium falciparum 3D7 (PF3D7_0213400) (UniProt Q7YTF7); assay: inhibition of Plasmodium PK7 catalytic activity – biochemical, TCAMS antimalarial set, Kinase-Glo luminescence (AID 1159587); conditions: recombinant PfPK7, Kinase-Glo ATP depletion luminescence
# Sequence of Protein kinase 7 (PK7), Plasmodium falciparum 3D7 (PF3D7_0213400) (Q7YTF7 1-343): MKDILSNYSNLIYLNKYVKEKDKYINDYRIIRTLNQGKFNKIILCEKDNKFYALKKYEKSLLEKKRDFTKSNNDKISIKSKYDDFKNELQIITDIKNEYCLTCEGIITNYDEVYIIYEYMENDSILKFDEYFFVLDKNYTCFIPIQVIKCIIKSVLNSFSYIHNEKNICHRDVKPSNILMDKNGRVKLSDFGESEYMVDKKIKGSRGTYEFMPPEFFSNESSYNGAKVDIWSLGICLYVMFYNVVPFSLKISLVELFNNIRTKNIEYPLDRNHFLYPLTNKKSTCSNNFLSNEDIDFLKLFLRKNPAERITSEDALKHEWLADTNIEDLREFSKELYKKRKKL
# [8] = biological target: Calcium-dependent protein kinase 4 (Plasmodium falciparum (isolate 3D7)) (UniProt Q8IBS5); assay: PfCDPK4 kinase inhibitors, biochemical, TCAMS library (AID 1159588; cut-off not given, nearly all actives have IC50 up to about 0.91 µM); conditions: recombinant PfCDPK4, Kinase-Glo ATP depletion luminescence
# Sequence of Calcium-dependent protein kinase 4 (Plasmodium falciparum (isolate 3D7)) (Q8IBS5 whole entry, looked up): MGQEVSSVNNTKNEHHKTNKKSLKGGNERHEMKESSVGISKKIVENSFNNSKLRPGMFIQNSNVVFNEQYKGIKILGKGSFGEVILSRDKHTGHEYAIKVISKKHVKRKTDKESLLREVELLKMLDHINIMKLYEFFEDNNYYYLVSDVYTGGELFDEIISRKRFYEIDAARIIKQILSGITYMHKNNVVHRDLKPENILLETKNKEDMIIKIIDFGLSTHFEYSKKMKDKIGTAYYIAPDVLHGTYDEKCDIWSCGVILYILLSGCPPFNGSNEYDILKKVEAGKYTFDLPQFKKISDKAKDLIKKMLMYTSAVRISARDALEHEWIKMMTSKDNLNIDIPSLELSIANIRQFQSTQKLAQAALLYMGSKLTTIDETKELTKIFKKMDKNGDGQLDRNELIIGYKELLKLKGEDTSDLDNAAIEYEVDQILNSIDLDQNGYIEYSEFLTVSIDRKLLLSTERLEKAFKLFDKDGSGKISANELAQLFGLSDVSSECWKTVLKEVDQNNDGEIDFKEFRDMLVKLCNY
# F380Y = assay: BK channel mutant inhibitors and activators – cell-based, U2OS BacMam, thallium flux, beta subunits, selectivity assay, profiling panel (AID 1259406;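 active = thallium flux through the channel raised or lowered by more than 3 SD from vehicle-only wells, actives on both sides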;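 also: initial slope of Thallos dye fluorescence rise after thallium is added; log ratio against the mean of 0.3% DMSO vehicle wells on the same plate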); conditions: U2OS BacMam BK variants, at 30 µM
# F380Y/beta1 = assay: as above; conditions: U2OS BacMam BK variants, at 30 µM
# F380Y/beta2Delta = assay: as above; conditions: U2OS BacMam BK variants, at 30 µM
# F380Y/beta4 = assay: as above; conditions: U2OS BacMam BK variants, at 30 µM
# [9] = biological target: Calcium-activated potassium channel subunit alpha-1 (Homo sapiens) + Leucine-rich repeat-containing protein 26 (Homo sapiens) (UniProt Q12791+Q2I0M4); assay: as above; conditions: U2OS BacMam BK variants, F380Y/Slo1WT/gamma1, at 30 µM
# Sequence of Calcium-activated potassium channel subunit alpha-1 (Homo sapiens) + Leucine-rich repeat-containing protein 26 (Homo sapiens) (Q2I0M4 whole entry, looked up, one chain of several): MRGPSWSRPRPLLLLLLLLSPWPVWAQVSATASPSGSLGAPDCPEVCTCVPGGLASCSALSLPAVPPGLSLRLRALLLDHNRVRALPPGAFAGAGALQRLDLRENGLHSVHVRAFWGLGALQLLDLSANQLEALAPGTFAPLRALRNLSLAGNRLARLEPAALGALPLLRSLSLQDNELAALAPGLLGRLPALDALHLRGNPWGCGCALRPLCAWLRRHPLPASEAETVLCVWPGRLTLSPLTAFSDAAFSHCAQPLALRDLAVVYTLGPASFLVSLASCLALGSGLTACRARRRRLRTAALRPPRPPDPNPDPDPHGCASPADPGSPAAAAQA
# R275C = assay: as above; conditions: U2OS BacMam BK variants, at 30 µM
# R275C/beta1 = assay: as above; conditions: U2OS BacMam BK variants, at 30 µM
# R275C/beta2Delta = assay: as above; conditions: U2OS BacMam BK variants, at 30 µM
# R275C/beta4 = assay: as above; conditions: U2OS BacMam BK variants, at 30 µM
# R275C/Slo1WT/beta2 = assay: as above; conditions: U2OS BacMam BK variants, at 30 µM
# [10] = P. berghei load reduction in hepatocytes – cell-based, HepG2, luciferase luminescence, HepG2 viability, primary screen (AID 624349; in the data active = parasite load remaining mostly below about 12%, no sharp cut-off; inactive = mostly above about 10%;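 also: 100% = mean of DMSO negative control wells on the same plate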); conditions: P. berghei liver stage in HepG2, luciferase luminescence, concentration not given here; parasite load remaining: stronger effect = lower value; viability: measured here: HepG2 viability without parasites
# [11] = signal quenchers or enhancers, Cy5 substrate/SSB – biochemical, NIH Clinical Collection, E. coli SSB, artefact control for HCV NS3 helicase inhibitor project (AID 743268); conditions: Cy5-oligo bound E. coli SSB, fluorescence interference
# [12] = tested on: Hepatitis C virus NS3 helicase; assay: blockers of NS3h binding to DNA – biochemical, fluorescence polarization, NIH Clinical Collection, primary screen (AID 743270); conditions: NS3 helicase binding to Cy5-dT15 DNA, stronger effect = higher value, concentration not given here
# [13] = biological target: Single-stranded DNA-binding protein (Escherichia coli (strain K12)) (UniProt P0AGE0); assay: SSB-ssDNA binding inhibitors – biochemical, fluorescence polarization, NIH Clinical Collection, counter-screen for HCV NS3 helicase inhibitor project (AID 743271; in the data active = inhibition above about 28%); conditions: E. coli SSB-DNA binding, stronger effect = higher value, concentration not given here
# [14] = compounds distorting NS3 helicase fluorescence signal – biochemical, NIH Clinical Collection, artefact control for HCV NS3 helicase inhibitor project (AID 743272); conditions: fluorescence interference counterscreen, HCV NS3 helicase assay; stronger effect = lower value;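 also: HCV NS3 helicase with a Cy5 labelled single stranded DNA probe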
# [15] = tested on: Neuropilin-2 / VEGF-C interaction (human); assay: small molecules blocking Neuropilin-2/VEGF-C interaction – biochemical, microplate binding format, z-score (AID 743281); conditions: microplate NRP2/VEGF-C binding assay; stronger effect = lower value
# [16] = modulation of C. elegans fzo-1 (AID 1259413);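 also: fzo-1 mutant C. elegans worms in liquid wells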; conditions: C. elegans fzo-1 modulator screen, mean read-out; stronger effect = higher value
# [17] = tested on: Aerobactin synthetase IucA (Klebsiella pneumoniae); assay: inhibition of K. pneumoniae IucA enzyme – biochemical, Tocris library, absorbance (AID 1345561); conditions: purified IucA enzyme assay, absorbance (OD) read-out; stronger effect = lower value;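 tested at 8 µM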;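 also: 100% = enzyme without compound and 0% = no enzyme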
# [18] = viability loss with induced miR-34 in A549 – imaging, A549 dox-inducible miR-34, nuclei and caspase counts, primary screen (AID 1347080;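 active = compounds whose cell count with miR-34 switched on is under 0.7 times the count with it off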); conditions: A549 miR-34 inducible, Hoechst nuclei count, 48 h
# [19] = galactose survival enhancers in mitochondrial complex I cybrids – cell-based, galactose medium, ATP luminescence, primary screen (AID 1645843;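 active = z-score of at least 1.8 in each of two replicates, scored against plate mean and spread of sample wells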;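 also: positive z means more ATP and so rescue of galactose-driven cybrid death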); conditions: complex I mutant cybrid cells, 72 h, stronger effect = higher value
compound,measurement,setting,value
CCCCCCC(CC)c1cc(O)c2c(c1)OC(C)(C)c1ccncc1-2 (stereo not given),growth inhibition,[1],52% (active)
same,inhibition,[2],-1% (inactive)
same,inhibition,[3],-6% (inactive)
same,growth inhibition,[4],94% (active)
same,outcome,[5],inactive
same,outcome,[6],inactive
same,outcome,[7],inactive
same,outcome,[8],inactive
O=c1c2ccccc2[nH]c(=S)n1-c1ccccc1,log fold change Tl+ flux,F380Y,-0.0122 (inactive)
same,log fold change Tl+ flux,F380Y/beta1,0.0064 (inactive)
same,log fold change Tl+ flux,F380Y/beta2Delta,0.0408 (inactive)
same,log fold change Tl+ flux,F380Y/beta4,0.0104 (inactive)
same,log fold change Tl+ flux,[9],0.0486 (inactive)
same,log fold change Tl+ flux,R275C,-0.0195 (inactive)
same,log fold change Tl+ flux,R275C/beta1,0.0238 (inactive)
same,log fold change Tl+ flux,R275C/beta2Delta,-0.000731 (inactive)
same,log fold change Tl+ flux,R275C/beta4,0.00834 (inactive)
same,log fold change Tl+ flux,R275C/Slo1WT/beta2,-0.0521 (inactive)
CCN1CC=C(c2c[nH]c3ccccc23)CC1,growth inhibition,[1],58% (active)
same,inhibition,[2],27% (inactive)
same,inhibition,[3],-1% (inactive)
same,growth inhibition,[4],84% (active)
same,outcome,[5],inactive
same,outcome,[6],inactive
same,outcome,[7],inactive
same,outcome,[8],inactive
O=C(/C=C/c1ccc(Cl)c(Cl)c1)NCCCCCN1C2CCC1CC(c1c[nH]c3ccccc13)C2 (stereo not given),growth inhibition,[1],4% (inactive)
same,inhibition,[2],54% (active)
same,inhibition,[3],-1% (inactive)
same,growth inhibition,[4],98% (active)
same,outcome,[5],inactive
same,outcome,[6],inactive
same,outcome,[7],inactive
same,outcome,[8],inactive
CS(=O)(=O)Nc1ccc(Cc2noc(-c3ccc4[nH]cc(CCN)c4c3)n2)cc1,parasite load remaining,[10],62% (inactive)
same,viability,[10],68.7%
same,fluorescence ratio,[11],0.59 (active)
same,inhibition,[12],3.28% (inactive)
same,inhibition,[13],36.6% (active)
same,fluorescence ratio,[14],0.8 (active)
same,z-score,[15],1.81 (inactive)
same,mean signal,[16],254 (inactive)
same,remaining activity,[17],103% (inactive)
same,fold change,[18]; stronger effect = lower value,0.897 (inactive)
same,fold change,"[18]; stronger effect = lower value, cell number ratio, induced over uninduced",0.9 (inactive)
same,fold change,[18]; measured here: relative caspase fold change +Dox/-Dox,2.28 and 0.865
same,cell count,"[18]; measured here: total cells with miR-34 induction, stronger effect = lower value",9380 and 8560
same,cell count,[18]; measured here: total cells without miR-34 induction,10500 and 9520
same,z-score,[19],0.895 (inactive) and 2.6 (active)
same,log fold change Tl+ flux,F380Y,-0.0227 (inactive)
same,log fold change Tl+ flux,F380Y/beta1,0.0172 (inactive)
same,log fold change Tl+ flux,F380Y/beta2Delta,-0.088 (inactive)
same,log fold change Tl+ flux,F380Y/beta4,-0.0117 (inactive)
same,log fold change Tl+ flux,[9],-0.0241 (inactive)
same,log fold change Tl+ flux,R275C,-0.054 (inactive)
same,log fold change Tl+ flux,R275C/beta1,0.0159 (inactive)
same,log fold change Tl+ flux,R275C/beta2Delta,-0.0492 (inactive)
same,log fold change Tl+ flux,R275C/beta4,0.0477 (inactive)
same,log fold change Tl+ flux,R275C/Slo1WT/beta2,0.0125 (inactive)
COc1ccc(C(=O)c2ccc3[nH]cc(C4=CCN(C)CC4)c3c2)cc1,growth inhibition,[1],55% (active)
same,inhibition,[3],4% (inactive)
same,growth inhibition,[4],88% (active)
same,outcome,[5],inactive
same,outcome,[6],inactive
same,outcome,[7],inactive
same,outcome,[8],inactive
O=C(c1cccs1)N(Cc1cccc(-c2ccc(CNC3CCCC3)cc2)c1)C1CCN(Cc2ccccc2)CC1,growth inhibition,[1],74% (active)
same,inhibition,[2],20% (inactive)
same,inhibition,[3],0% (inactive)
same,growth inhibition,[4],90% (active)
same,outcome,[5],inactive
same,outcome,[6],inactive
same,outcome,[7],inactive
same,outcome,[8],inactive
CSC(=NCc1ccccc1Cl)NC(N)=N[N+](=O)[O-],log fold change Tl+ flux,F380Y,0.0102 (inactive)
same,log fold change Tl+ flux,F380Y/beta1,0.0433 (inactive)
same,log fold change Tl+ flux,F380Y/beta2Delta,0.00986 (inactive)
same,log fold change Tl+ flux,F380Y/beta4,0.0594 (inactive)
same,log fold change Tl+ flux,[9],0.0227 (inactive)
same,log fold change Tl+ flux,R275C,-0.0153 (inactive)
same,log fold change Tl+ flux,R275C/beta1,-0.0278 (inactive)
same,log fold change Tl+ flux,R275C/beta2Delta,0.0233 (inactive)
same,log fold change Tl+ flux,R275C/beta4,-0.0373 (inactive)
same,log fold change Tl+ flux,R275C/Slo1WT/beta2,-0.0343 (inactive)
COc1ccc(C[C@@H](C)NC[C@H](O)c2cccc(Cl)c2)cc1F,growth inhibition,[1],76% (active)
same,inhibition,[2],2% (inactive)
same,inhibition,[3],-2% (inactive)
same,growth inhibition,[4],88% (active)
same,outcome,[5],inactive
same,outcome,[6],inactive
same,outcome,[7],inactive
same,outcome,[8],inactive
O=C(c1cc(C(=O)NCc2ccc(Cl)cc2)c(=O)n(Cc2ccc(Cl)cc2)c1)c1cc(Cl)ccc1O,growth inhibition,[1],4% (inactive)
same,inhibition,[2],6% (inactive)
same,inhibition,[3],-1% (inactive)
same,growth inhibition,[4],80% (active)
same,outcome,[5],inactive
same,outcome,[6],inactive
same,outcome,[7],inactive
same,outcome,[8],inactive
